This passage reports Inhibition results from ChEMBL document CHEMBL4513146, “CO-ADD screening of Karazin Kharkiv National University (Ukraine) compounds”.

Results with a measured potency or affinity are listed apart.

The subject of the test is Klebsiella pneumoniae. The note with it: Concentration 32 ug.mL-1;; ASSAY_TEST Inhibition of Bacterial Growth; detection method Absorption (OD600); MEDIA CAMHB; plate type 384well; NBS; CORNING #3640; time 18 hr.
As a reminder, the Inhibition is the change of the read-out against control, counted positive when it falls. `CCc1ccc(N(Cc2cccc(C)c2)S(=O)(=O)c2cccn3c(C)nnc23)cc1`: the Inhibition amounted to 2.32%.
On to `COc1ccc(N(Cc2cccc(F)c2)S(=O)(=O)c2ccc3nnc(C)n3c2)cc1`, for which the Inhibition stood at 0.18%.
`CCc1ccc(NC(=O)Cn2nc3ccc(SC(C)(C)C)nn3c2=O)cc1`: the Inhibition came to 14.6%.
Regarding `COc1ccc(NC(=O)Cn2nc3ccc(-c4ccccc4)nn3c2=O)cc1OC`, the Inhibition is on record as -3.16%.
Next, `Cc1nnc2ccc(S(=O)(=O)N(Cc3ccccc3F)c3cc(F)cc(F)c3)cn12`: -4.61%; `Cc1cccc(NC(=O)CSc2nnc3c(=O)n(-c4ccccc4)ccn23)c1`: 3.26%.
Regarding `Cc1ccc(NC(=O)Cn2nc3c(N4CCOCC4)nc4ccccc4n3c2=O)cc1C`, the Inhibition is given as 11.25%.
Next, `CCOc1ccccc1NC(=O)Cn1nc2c3cc(-c4ccc(Cl)cc4)nn3ccn2c1=O`: 12.1%; `CCc1nnc2c(S(=O)(=O)N(Cc3cccc(C)c3)c3cccc(Cl)c3)cccn12`: 3.49%; `CN(Cc1ccccc1)C(=O)CSc1nnc2c3cc(-c4ccccc4)nn3ccn12`: -0.25%.
`Cc1ccc(NC(=O)Cn2nc3ccc(-c4ccc(C)c(C)c4)nn3c2=O)cc1`: the Inhibition was 11.7%.
Consider `COc1ccc(-c2cc3c4nnc(SCC(=O)Nc5ccc(C)c(F)c5)n4ccn3n2)cc1`, for which the Inhibition is reported as 1.13%.
Turning to `COC(=O)c1ccc(CN(c2ccc(Cl)cc2)S(=O)(=O)c2ccc3nncn3c2)o1`, the Inhibition was determined as 0.53%.
On to `COc1cc(OC)c(NC(=O)Cn2nc3c(Oc4cccc(C)c4C)nccn3c2=O)cc1Cl`, for which the Inhibition is recorded as 8.97%.
For `Cc1cccc(NC(=O)c2ccc3nnc(SCC(=O)Nc4ccc(Br)cc4)n3c2)c1`, the Inhibition is recorded as 7.72%.
`CC(C)CCn1c(=O)c2ccc(C(=O)NC3CCCCC3)cc2n2c(=S)[nH]nc12`: the Inhibition amounted to 1.69%.
For `COc1cccc(-n2ccn3c(-c4ccc([N+](=O)[O-])cc4)nnc3c2=O)c1`, the Inhibition is reported as 6.14%.
Regarding `COc1ccc(N2CCN(C(=O)Cn3nc4ccc(-c5ccc(Cl)cc5)nn4c3=O)CC2)cc1`, the Inhibition is -0.61%.
On to `Cn1c(=O)c2sccc2n2c(=O)n(CCOc3ccccc3)nc12`, for which the Inhibition is reported as 1.76%.
In the case of `CCCN(C)c1nccn2c(=O)n(CC(=O)Nc3cccc(C(F)(F)F)c3)nc12`, the Inhibition worked out at 7.15%.
For the molecule `CCc1cccc(NC(=O)Cn2nc3ccc(SC4CCCCC4)nn3c2=O)c1`, the Inhibition is recorded as 16.99%.
On to `COc1ccc(C)cc1NC(=O)Cn1nc2c3cc(-c4ccc(Cl)cc4)nn3ccn2c1=O`, for which the Inhibition is listed as 15.75%.
With `Cc1cc(C)cc(Nc2nc(C)cc3nn(CC(=O)Nc4ccc(Cl)cc4)c(=O)n23)c1`, the Inhibition came to 13.53%.
For `Cc1ccc(-c2cc3c4nnc(CCC(=O)N5CCN(c6ccccn6)CC5)n4ccn3n2)cc1C`, the Inhibition was found to be 7.34%.
For `CCc1nnc2c(=O)n(CC(=O)Nc3ccc(C(C)C)cc3)c3ccccc3n12` the value was 15.72%.
Turning to `COc1ccc(Cl)cc1NC(=O)Cn1nc2ccc(Sc3ccccc3)nn2c1=O`, the Inhibition turned out to be 0.86%.
Consider `CC(C)CCNC(=O)Cn1nc2n(Cc3ccco3)c(=O)c3sccc3n2c1=O`, for which the Inhibition is given as 8.27%.
For `Cc1ccc(-c2ccc3nn(CC(=O)Nc4ccccc4)c(=O)n3n2)cc1C` the value was 3.8%.
For the molecule `CCOC(=O)c1ccccc1NC(=O)Cn1nc2c(Sc3ccccc3)nccn2c1=O`, the Inhibition stood at 9.77%.
Regarding `O=c1c2nn(Cc3ccccc3Cl)c(=O)n2ccn1-c1ccccc1`, the Inhibition is 1.78%.
In the case of `Cc1ccc(NC(=O)Cn2nc3c(SC4CCCCC4)nccn3c2=O)c(Br)c1`, the Inhibition is given as 3.74%.
For the molecule `O=C(Cn1nc2c3sc(N4CCCC4)nc3ncn2c1=O)Nc1ccc(F)c(Cl)c1`, the Inhibition came out at 20.21%.
Regarding `Cc1cc2nn(CC(=O)Nc3ccc(F)cc3Cl)c(=O)n2c(Nc2ccccc2C)n1`, the Inhibition was found to be 1.95%.
As for `COc1ccc(-c2cc3c4nn(CC(=O)NCc5ccc(Cl)cc5)c(=O)n4ccn3n2)cc1`, the Inhibition amounted to 20.18%.
As for `CCCCN(C)c1ccc2nnc(CCc3nc(-c4ccc(OCc5ccccc5)cc4)no3)n2n1`, the Inhibition is listed as 3.94%.
Next, `O=c1c2nnc(SCc3ccccc3)n2ccn1-c1ccc(Br)cc1`: 7.85%; `CC(C)Cn1c(=O)c2sccc2n2c(=O)n(Cc3cccc(Br)c3)nc12`: 8.23%; `Cc1ccc(-n2ccn3c(SCC(=O)N4CCN(c5ccc(F)cc5)CC4)nnc3c2=O)cc1C`: 1.76%.
Turning to `CC(C)Sc1ccc2nn(CC(=O)Nc3ccc(Br)cc3F)c(=O)n2n1`, the Inhibition came out at 15.2%.
Regarding `CCOc1ccc(NC(=O)Cn2nc3ccc(-c4ccccc4)nn3c2=O)cc1`, the Inhibition worked out at 6.87%.
